4 compounds from PubChem BioAssay can be followed below.

Broadly, the inhibition is the drop in the measured response relative to a control, in per cent.

Inconclusive results are not listed. The source made the active and inactive calls.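 Rule for the calls, unless noted: active = GFP signal, as percent of the solvent control, above the screen mean plus 3 SD, about 149; inconclusive = no reading because the compound's own fluorescence upset strain identification; inactive = the rest.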

The nature of experiment [1]: yeast TOR pathway RPL19A-GFP modulators, primary screen, cell-based, S. cerevisiae, multiplex flow cytometry (AID 1862; in the data active = percent of DMSO control GFP below about 86%;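 note: lower values mimic rapamycin by blocking the RPL19A rise seen in DMSO cells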). The conditions noted are these: S. cerevisiae RPL19A-GFP strain, flow cytometry fluorescence, 3 h; at 10 µM; stronger effect = lower value.
The nature of experiment [2]: modulators of MEP2-GFP levels in yeast, primary screen, S. cerevisiae, multiplex flow cytometry (AID 1867;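 active = GFP response, as percent of the DMSO control, above the screen-wide mean plus 3 SD, about 139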;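 note: median GFP channel fluorescence of barcode-gated MEP2-GFP cells measured by flow cytometry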). The conditions noted are these: S. cerevisiae MEP2-GFP strain, 3 h, at 10 µM, stronger effect = higher value, 100% means same as DMSO wells. In general terms: A flow cytometer gives signals particle by particle.
Experiment [3] can be described thus: modulators of CIT2-GFP expression in yeast, primary screen, S. cerevisiae, GFP fusion, multiplex flow cytometry (AID 1870;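 active = percent response above a set limit, the screen-wide mean plus 3 SD, cut at about 130% in these data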;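 note: barcoded CIT2-GFP strain pooled with four other GFP strains with rapamycin as positive control; median GFP fluorescence per well over plate mean of DMSO wells so 100% = DMSO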). The conditions noted are these: 3 h, at 10 µM, stronger effect = higher value.
Experiment [4] can be described thus: modulators of LAP4-GFP expression in yeast, primary screen, S. cerevisiae, multiplex flow cytometry (AID 1873). The conditions noted are these: 3 h, at 10 µM, stronger effect = higher value.
The nature of experiment [5]: modulators of AGP1-GFP expression in yeast TOR pathway, primary screen, cell-based, multiplex flow cytometry, S. cerevisiae (AID 1887;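 active = GFP signal above the screen-wide mean plus 3 SD, that is over about 124.5% of the solvent control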;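 note: AGP1-GFP fusion strain of S. cerevisiae within a five-strain barcoded multiplex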). The conditions noted are these: 3 h, at 10 µM, stronger effect = higher value.
A short description of experiment [6]: inhibitors of CD8+ T cell-vesicle binding, pilot screen, LFA-1/ICAM-1 modulator project, MLPCN validation set, flow cytometry (AID 2523;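 active = response below a set limit, under 55% cells CD8-positive and vesicle-bound, and CD8 cells' 90th-percentile brightness under 279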;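 for vesicle binding response: mean PE anti-B7-1 fluorescence of CD8+ cells relative to row control; 100% = QL9-loaded vesicles with DMSO vehicle in the same plate row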). As to conditions: 2C mouse CD8+ T cells, at 7 µM, stronger effect = lower value; double positive events: measured here: CD8+/vesicle+ event percentage.
The target in experiment [7] is Integrin beta-1 (Homo sapiens) + Integrin alpha-4 (Homo sapiens) (UniProt P13612+P05556). The experiment is described as follows: inhibition of HUTS-21 binding to VLA-4, pilot screen, VLA-4 allosteric modulator project, U937 cells, HUTS-21 mAb, flow cytometry, validation set (AID 2674;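 active = inhibition above 50%, about 3 SD of the validation set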;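 note: antibody binding induced by the VLA-4 ligand LDV present at three times its Kd; 0% = LDV ligand with antibody and no compound and 100% = antibody without LDV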). As to conditions: HUTS-21 LIBS mAb binding, at 6.7 µM, stronger effect = higher value, binding induced by LDV ligand.

Experiment [8] can be described thus: superoxide lowering in aged yeast cells, pilot screen, validation compound set (AID 2706;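 active = superoxide response below 65% of plate, a cut near 3 SD across the whole screen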;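 note: yeast exposed to compound for one week at 30 degrees C before staining; 100% = mean of all compound wells on the same plate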). The conditions noted are these: S. cerevisiae aging, superoxide DHE fluorescence; at 10 µM; stronger effect = lower value.
Experiment [9] has as its target Beta-adrenergic receptor kinase 1 (Homo sapiens) (UniProt P25098). In words: GRK2 binders displacing RNA aptamer, biochemical, validation, human GRK2, bead flow cytometry (AID 488806;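 active = aptamer binding inhibition above 30%, about 3 SD of noise from non-fluorescent compounds; inactive = inhibition at or below 30%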). As to conditions: bead-bound GRK2, FAM-aptamer displacement, at 10 µM, stronger effect = higher value.
The target of experiment [10] is Beta-2 adrenergic receptor (Homo sapiens) (UniProt P07550). In words: beta2AR agonists driving receptor internalization, pilot screen, cell-based, FAP fluorogen, flow cytometry, validation set (AID 504459;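 active = percent response above 42, roughly 3 SD of non-fluorescent test compounds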;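 note: agonist-driven loss of surface beta2AR via internalization measured by FAP dye flow cytometry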). As to conditions: Am2.2-beta2AR cells, FAP surface receptor flow cytometry; at 10 µM; stronger effect = higher value.
The target in experiment [11] is AP-2 complex subunit beta (Homo sapiens) (UniProt P63010). The experiment is described as follows: inhibitors of arrestin peptide binding to AP2, pilot screen, biochemical, validation set, GST-AP2 beads, flow cytometry (AID 504541;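 active = inhibition above 54%, about 3 SD of non-fluorescent compounds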;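 note: AP2 carries R879A mutation and is captured from E. coli lysate; bead-bound FITC arrestin peptide fluorescence measuring arrestin peptide binding to AP2; 0% = DMSO wells and 100% = excess unlabeled arrestin peptide control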). As to conditions: FITC arrestin peptide, at 10 µM, stronger effect = higher value, AP2 beta2 appendage fragment, R879A mutant.
Experiment [12] in a line: yeast V-ATPase proton transport modulators, S. cerevisiae, pHLuorin, HTS validation (AID 504600; in the data active = response above about 15%;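 note: plate controls were DMSO for no effect and reference compound for full effect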). The conditions noted are these: S. cerevisiae pHLuorin cytosolic pH, at 10 µM, stronger effect = higher value.
For experiment [13], the system named is anti-desmoglein-3 scFv antibody binding to human DSG3. In words: inhibitors of anti-DSG3 scFv binding to DSG3, pilot screen, biochemical, validation compound set, bead-based, flow cytometry (AID 588368;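 active = binding below the plate cutoff, the plate median minus 3 SD, with a reading above zero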;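 note: signal is the median channel fluorescence of bead-bound GFP antibody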). As to conditions: Protein G beads, DSG3-Fc, scFv-GFP binding, at 10 µM, stronger effect = lower value.
A short description of experiment [14]: inhibitors of fungal efflux pumps CDR1, CDR2, MDR1, pilot screen, validation compound set, multiplex, phenotypic (AID 588506;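 active = efflux inhibition above 0.42, the validation set average plus 4 SD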;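 note: Nile Red retained in cells so higher fluorescence means more efflux inhibition; 0 = negative control wells and 1 = enniatin B 25 µM full block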). As to conditions: S. cerevisiae pump-expressing triplex, Nile Red efflux flow cytometry; at 10 µM; stronger effect = higher value; the pumps come from Candida albicans.
Experiment [15] addresses ATP-binding cassette sub-family B member 6 (Homo sapiens) (UniProt Q9NP58). The experiment is described as follows: ABCB6 transporter inhibitors, pilot screen, K562-ABCB6 cells, flow cytometry, validation set (AID 588550;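 active = inhibition above the screen-wide mean plus 3 SD, about 51%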;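 note: 0% = DMSO wells and 100% = benzethonium chloride 70 µM positive control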). The conditions noted are these: K562-ABCB6 porphyrin accumulation, 1 h, at 10 µM, stronger effect = higher value.
Experiment [16] can be described thus: promoters of myeloid differentiation in arrested cells, primary screen, cell-based, GFP/MAC1 double positive, flow cytometry, validation set (AID 588685;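 active = differentiation response of at least 50%, scaled between solvent and reference control, from cells with both markers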;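 note: compound exposure lasts four days before antibody staining and flow analysis; 0% = DMSO wells and 100% = 5 µM fulvestrant positive control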). As to conditions: ER-HoxA9 marrow cells, stronger effect = higher value, normalized: vehicle 0, fulvestrant 100.

Sequence of Beta-adrenergic receptor kinase 1 (Homo sapiens) (P25098 whole entry, looked up): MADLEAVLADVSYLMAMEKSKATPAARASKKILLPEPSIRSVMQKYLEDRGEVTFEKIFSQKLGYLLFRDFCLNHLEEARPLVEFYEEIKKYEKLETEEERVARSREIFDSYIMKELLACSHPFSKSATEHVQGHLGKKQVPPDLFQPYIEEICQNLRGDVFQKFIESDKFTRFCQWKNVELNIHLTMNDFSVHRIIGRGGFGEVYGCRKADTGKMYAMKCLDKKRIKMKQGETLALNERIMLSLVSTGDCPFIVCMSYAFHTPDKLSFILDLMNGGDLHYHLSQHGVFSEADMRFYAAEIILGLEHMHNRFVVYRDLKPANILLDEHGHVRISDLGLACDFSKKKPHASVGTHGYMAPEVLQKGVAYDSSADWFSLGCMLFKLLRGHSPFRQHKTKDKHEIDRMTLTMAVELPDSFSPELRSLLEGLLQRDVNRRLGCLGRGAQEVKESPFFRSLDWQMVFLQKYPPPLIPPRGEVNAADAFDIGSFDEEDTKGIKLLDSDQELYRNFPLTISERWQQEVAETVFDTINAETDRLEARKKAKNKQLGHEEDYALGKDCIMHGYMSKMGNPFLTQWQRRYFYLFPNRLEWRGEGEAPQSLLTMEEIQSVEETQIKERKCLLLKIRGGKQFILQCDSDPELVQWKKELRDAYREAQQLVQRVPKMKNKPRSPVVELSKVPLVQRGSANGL
Sequence of Beta-2 adrenergic receptor (Homo sapiens) (P07550 whole entry, looked up): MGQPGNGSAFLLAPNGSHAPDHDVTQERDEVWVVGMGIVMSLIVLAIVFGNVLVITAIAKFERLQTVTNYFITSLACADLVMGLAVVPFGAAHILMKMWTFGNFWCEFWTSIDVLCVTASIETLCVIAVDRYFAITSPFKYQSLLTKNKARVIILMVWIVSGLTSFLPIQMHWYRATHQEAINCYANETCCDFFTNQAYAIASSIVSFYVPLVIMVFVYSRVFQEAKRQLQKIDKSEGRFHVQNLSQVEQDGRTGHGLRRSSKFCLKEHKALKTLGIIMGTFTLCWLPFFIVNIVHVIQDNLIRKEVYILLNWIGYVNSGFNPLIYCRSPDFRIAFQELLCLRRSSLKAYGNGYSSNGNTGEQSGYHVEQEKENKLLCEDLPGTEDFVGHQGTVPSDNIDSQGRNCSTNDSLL
Sequence of Integrin beta-1 (Homo sapiens) + Integrin alpha-4 (Homo sapiens) (P05556 whole entry, looked up): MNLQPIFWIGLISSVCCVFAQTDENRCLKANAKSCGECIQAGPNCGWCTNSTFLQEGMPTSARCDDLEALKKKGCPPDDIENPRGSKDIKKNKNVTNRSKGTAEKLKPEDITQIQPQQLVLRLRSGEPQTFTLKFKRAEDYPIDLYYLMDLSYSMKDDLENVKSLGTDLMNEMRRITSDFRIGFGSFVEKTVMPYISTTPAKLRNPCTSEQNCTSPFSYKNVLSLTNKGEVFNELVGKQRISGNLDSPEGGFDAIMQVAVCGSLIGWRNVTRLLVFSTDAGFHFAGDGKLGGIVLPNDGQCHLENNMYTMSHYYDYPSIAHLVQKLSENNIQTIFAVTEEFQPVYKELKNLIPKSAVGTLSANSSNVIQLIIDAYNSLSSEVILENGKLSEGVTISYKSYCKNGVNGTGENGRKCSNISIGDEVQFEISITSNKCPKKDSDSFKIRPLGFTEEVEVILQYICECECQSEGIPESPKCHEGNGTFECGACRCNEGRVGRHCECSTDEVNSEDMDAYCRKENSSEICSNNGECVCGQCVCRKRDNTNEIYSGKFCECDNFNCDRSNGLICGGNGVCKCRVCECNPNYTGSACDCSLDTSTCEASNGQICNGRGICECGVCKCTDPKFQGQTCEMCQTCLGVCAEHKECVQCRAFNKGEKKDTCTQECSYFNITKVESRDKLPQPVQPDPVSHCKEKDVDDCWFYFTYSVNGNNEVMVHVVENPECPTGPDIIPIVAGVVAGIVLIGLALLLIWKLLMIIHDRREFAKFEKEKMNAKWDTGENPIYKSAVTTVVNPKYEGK
Sequence of Integrin beta-1 (Homo sapiens) + Integrin alpha-4 (Homo sapiens) (P13612 whole entry, looked up): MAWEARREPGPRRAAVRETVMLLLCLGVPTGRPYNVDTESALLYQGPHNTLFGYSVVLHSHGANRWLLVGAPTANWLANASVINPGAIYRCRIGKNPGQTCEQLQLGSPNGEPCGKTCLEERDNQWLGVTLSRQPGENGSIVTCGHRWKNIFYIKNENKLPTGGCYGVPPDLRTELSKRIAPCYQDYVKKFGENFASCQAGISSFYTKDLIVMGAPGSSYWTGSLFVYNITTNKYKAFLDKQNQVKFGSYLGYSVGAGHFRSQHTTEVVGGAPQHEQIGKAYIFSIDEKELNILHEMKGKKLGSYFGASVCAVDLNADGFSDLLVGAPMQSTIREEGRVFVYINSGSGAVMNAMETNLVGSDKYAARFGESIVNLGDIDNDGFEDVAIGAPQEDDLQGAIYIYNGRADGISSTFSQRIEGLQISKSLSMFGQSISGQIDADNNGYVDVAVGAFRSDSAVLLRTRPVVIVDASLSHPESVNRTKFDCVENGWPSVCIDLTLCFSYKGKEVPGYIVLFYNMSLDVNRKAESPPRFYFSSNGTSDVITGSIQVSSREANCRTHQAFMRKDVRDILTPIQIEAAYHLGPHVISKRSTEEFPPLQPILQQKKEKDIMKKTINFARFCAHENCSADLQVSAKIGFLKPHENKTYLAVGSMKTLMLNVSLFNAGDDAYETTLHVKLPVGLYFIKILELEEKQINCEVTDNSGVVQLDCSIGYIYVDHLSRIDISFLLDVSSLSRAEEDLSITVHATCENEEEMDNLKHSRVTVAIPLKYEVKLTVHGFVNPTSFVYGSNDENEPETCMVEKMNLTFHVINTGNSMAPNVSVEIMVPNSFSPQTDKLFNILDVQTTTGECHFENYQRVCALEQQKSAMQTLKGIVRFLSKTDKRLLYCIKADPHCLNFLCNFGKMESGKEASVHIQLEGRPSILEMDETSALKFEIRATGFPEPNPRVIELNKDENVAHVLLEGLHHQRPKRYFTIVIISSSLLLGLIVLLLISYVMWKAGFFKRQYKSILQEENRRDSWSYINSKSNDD
Sequence of ATP-binding cassette sub-family B member 6 (Homo sapiens) (Q9NP58 whole entry, looked up): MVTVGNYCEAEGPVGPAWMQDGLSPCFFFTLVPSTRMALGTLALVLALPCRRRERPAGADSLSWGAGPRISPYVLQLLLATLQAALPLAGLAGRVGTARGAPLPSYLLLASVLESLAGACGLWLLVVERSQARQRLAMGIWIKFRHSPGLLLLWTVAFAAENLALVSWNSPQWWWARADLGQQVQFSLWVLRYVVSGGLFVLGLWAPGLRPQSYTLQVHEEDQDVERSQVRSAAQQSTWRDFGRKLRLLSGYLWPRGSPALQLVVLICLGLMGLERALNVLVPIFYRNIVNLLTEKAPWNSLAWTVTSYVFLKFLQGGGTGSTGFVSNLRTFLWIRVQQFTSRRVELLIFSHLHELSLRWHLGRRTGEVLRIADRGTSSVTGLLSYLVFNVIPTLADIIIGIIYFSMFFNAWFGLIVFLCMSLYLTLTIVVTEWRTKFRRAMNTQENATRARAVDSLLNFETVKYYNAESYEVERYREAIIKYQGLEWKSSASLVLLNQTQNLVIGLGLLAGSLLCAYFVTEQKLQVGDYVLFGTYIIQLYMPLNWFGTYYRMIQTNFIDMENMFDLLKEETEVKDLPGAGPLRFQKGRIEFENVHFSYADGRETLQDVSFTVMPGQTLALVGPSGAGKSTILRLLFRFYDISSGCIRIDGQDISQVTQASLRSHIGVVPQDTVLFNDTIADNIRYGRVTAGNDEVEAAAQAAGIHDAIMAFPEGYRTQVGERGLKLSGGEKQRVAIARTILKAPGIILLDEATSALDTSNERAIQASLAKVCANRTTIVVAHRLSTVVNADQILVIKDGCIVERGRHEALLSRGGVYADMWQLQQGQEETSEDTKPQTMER
Sequence of AP-2 complex subunit beta (Homo sapiens) (P63010 whole entry, looked up, the tested form may be a part, one chain of several): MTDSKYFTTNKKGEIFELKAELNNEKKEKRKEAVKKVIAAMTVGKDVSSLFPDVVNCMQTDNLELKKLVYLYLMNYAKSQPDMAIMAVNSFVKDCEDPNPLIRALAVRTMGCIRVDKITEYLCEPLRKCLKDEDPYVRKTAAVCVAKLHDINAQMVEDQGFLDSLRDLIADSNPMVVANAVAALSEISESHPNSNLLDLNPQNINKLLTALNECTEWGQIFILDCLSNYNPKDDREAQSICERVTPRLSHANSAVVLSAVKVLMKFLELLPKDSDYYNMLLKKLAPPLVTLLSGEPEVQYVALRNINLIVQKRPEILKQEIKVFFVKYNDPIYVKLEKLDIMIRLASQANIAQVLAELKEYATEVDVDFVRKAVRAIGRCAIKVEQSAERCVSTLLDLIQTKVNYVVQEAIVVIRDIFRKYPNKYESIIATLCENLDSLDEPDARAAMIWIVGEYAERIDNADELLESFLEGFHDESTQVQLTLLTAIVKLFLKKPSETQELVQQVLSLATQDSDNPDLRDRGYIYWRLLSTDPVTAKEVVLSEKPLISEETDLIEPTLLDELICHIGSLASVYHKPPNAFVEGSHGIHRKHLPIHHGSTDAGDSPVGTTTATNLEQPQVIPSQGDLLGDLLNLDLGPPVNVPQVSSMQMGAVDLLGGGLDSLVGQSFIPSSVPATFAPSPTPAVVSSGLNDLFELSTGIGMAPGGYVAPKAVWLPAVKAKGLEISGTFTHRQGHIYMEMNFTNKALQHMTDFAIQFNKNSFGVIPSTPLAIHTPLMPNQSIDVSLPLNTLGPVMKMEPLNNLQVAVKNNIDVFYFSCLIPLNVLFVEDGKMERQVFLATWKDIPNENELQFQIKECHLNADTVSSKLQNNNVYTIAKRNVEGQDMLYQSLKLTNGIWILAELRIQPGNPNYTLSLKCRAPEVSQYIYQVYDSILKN

With `CCc1nc2ccccc2n1Cc1ccc(OC)c(OC)c1`, in experiment [1], the percent of DMSO control GFP was 98.1% (inactive). The GFP response vs DMSO in experiment [2] is 99.6% (inactive); in [4], 107% (inactive). Besides, the percent response of DMSO control in [3] was 95.7% (inactive). Besides, the GFP response, % of DMSO in experiment [5] is 109% (inactive). This compound also had a double positive events in experiment [6] of 60.7%. In addition, the vesicle binding response in experiment [6] is 132% (inactive). For the same compound, the figures for the inhibition in experiment [7], in [11] and in [15] were 3.14% (inactive), 7.51% (inactive) and 2% (inactive), respectively. For the same compound, in [8], the superoxide response (% of plate) was 105% (inactive). Also, in experiment [9], the aptamer binding inhibition was 3% (inactive). In addition, the response is -19% (inactive) in experiment [10] and 2.99% (inactive) in [12]. Further, the binding (% of control) in [13] was 89.6% (inactive). For the same compound, the efflux inhibition (fraction of control) in experiment [14] is 0 (inactive). Further, the differentiation response in [16] was 18.7% (inactive).

For `CC1=C(C)C(=O)C(CCCCC#CCCCC#CCO)=C(C)C1=O`, in experiment [1], the percent of DMSO control GFP was 99.3% (inactive). Also, the values for the GFP response vs DMSO in [2] and in [4] were 99.6% (inactive) and 108% (inactive), respectively. Moreover, the percent response of DMSO control in [3] was 99.6% (inactive). Besides, in experiment [5], the GFP response, % of DMSO was 107% (inactive). The compound also had a double positive events in experiment [6] of 62.8%. In addition, the vesicle binding response in experiment [6] was 137% (inactive). The inhibition in [7] is 20.2% (inactive); in experiment [11] it was -0.87% (inactive); in experiment [15], -1% (inactive). The superoxide response (% of plate) in experiment [8] is 77.4% (inactive). Moreover, the aptamer binding inhibition in experiment [9] is 4% (inactive). For the same compound, the response in [10] is -12.4% (inactive); in experiment [12], 1.96% (inactive). In addition, in [13], the binding (% of control) is 103% (inactive). In addition, the efflux inhibition (fraction of control) in [14] is -0.13 (inactive). Further, the differentiation response in experiment [16] was 5.85% (inactive).

As to `CSCC[C@H](NC(=O)NC1CCCC1)C(=O)O`, in [1], the percent of DMSO control GFP was 89.8% (inactive). In addition, the GFP response vs DMSO in experiment [2] was 113% (inactive); in experiment [4] it was 75.4% (inactive). The percent response of DMSO control in experiment [3] was 99.2% (inactive). Also, the GFP response, % of DMSO in [5] is 89.6% (inactive). Also, the double positive events in experiment [6] came to 70.2%. In addition, the vesicle binding response in experiment [6] is 233% (inactive). Besides, the inhibition is 8.4% (inactive) in [7], -9.17% (inactive) in [11] and 13% (inactive) in [15]. Also, in experiment [8], the superoxide response (% of plate) was 113% (inactive). Besides, in experiment [9], the aptamer binding inhibition was 3% (inactive). Moreover, the response in experiment [10] is -7.36% (inactive); in [12], 1.23% (inactive). For the same compound, the binding (% of control) in experiment [13] was 101% (inactive). Also, the efflux inhibition (fraction of control) in experiment [14] was 0.34 (inactive). The differentiation response in experiment [16] is 0.82% (inactive).

For the compound `COC(=O)CSc1nc2ccc(N)cc2s1`, the percent of DMSO control GFP in [1] was 104% (inactive). The GFP response vs DMSO in experiment [2] is 103% (inactive); in [4], 95.3% (inactive). Also, in [3], the percent response of DMSO control is 104% (inactive). Further, the GFP response, % of DMSO in experiment [5] was 97.8% (inactive). In experiment [6], this compound returned a double positive events of 64.4%. The vesicle binding response in experiment [6] is 189% (inactive). Moreover, the inhibition was -3.57% (inactive) in experiment [7], 4.01% (inactive) in experiment [11] and -5% (inactive) in experiment [15]. Further, the superoxide response (% of plate) in [8] was 110% (inactive). Besides, the aptamer binding inhibition in [9] is -1% (inactive). The response in [10] is 5.1% (inactive); in experiment [12], -1.65% (inactive). Besides, the binding (% of control) in experiment [13] is 92% (inactive). Besides, the efflux inhibition (fraction of control) in experiment [14] is 0.02 (inactive). Also, the differentiation response in [16] is 12% (inactive).
